This is part of a sample that, as a whole, favours compounds with a hit. Of some 79,000 tested, about 15% had one in any assay. No stated cut-off is given here; in the data, active means growth inhibition above about 70%; inactive means the rest.
Experiments:
[1] = NCI Yeast Anticancer Drug Screen. Data for the rad50 strain (AID 155);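 further: 0% = growth of vehicle-only cultures of the same strain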; settings: S. cerevisiae rad50 strain growth inhibition; at 50.0 µM; active compounds read high
Method in brief: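 Growth of the mutant yeast was measured after compound exposure and referenced to vehicle-treated cultures.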

[2] = NCI Yeast Anticancer Drug Screen. Data for the mec2-1 strain (AID 157); settings: S. cerevisiae mec2-1 strain, at 50.0 µM, active compounds read high
Method in brief: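 Vehicle-treated cultures served as reference for growth inhibition of compound-exposed mec2-1 yeast.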

[3] = NCI Yeast Anticancer Drug Screen. Data for the sgs1 mgt1 strain (AID 161);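 further: 0% = growth of cultures given vehicle only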; settings: S. cerevisiae sgs1 mgt1 strain, at 50.0 µM, active compounds read high
Method in brief: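 Mutant yeast exposed to compound; growth scored against vehicle-only wells.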

[4] = NCI Yeast Anticancer Drug Screen. Data for the bub3 strain (AID 167); settings: S. cerevisiae bub3 mutant strain, at 50.0 µM, active compounds read high
Method in brief: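 Whole-cell yeast assay. The mutant strain was incubated with compounds, and growth inhibition was determined by comparison with vehicle-treated cells.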

[5] = NCI Yeast Anticancer Drug Screen. Data for the mlh1 rad18 strain (AID 175); settings: S. cerevisiae mlh1 rad18 strain growth inhibition; at 50.0 µM; active compounds read high
Method in brief: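 Vehicle-treated cultures served as the reference for growth inhibition in a yeast strain carrying DNA damage repair alterations exposed to each compound.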

Measured: growth inhibition

CCOC(=O)C1CC(=O)C2/C(=C(\O)c3ccccc3)C=C([N+](=O)[O-])C1C2[N+](=O)[O-] (stereo not given)
inactive: [1] 3% | [2] 3.65% | [3] -13.6% | [4] 3.6% | [5] -1.2%

Fc1c(F)c(F)c(CCc2c(F)c(F)c(F)c(F)c2F)c(F)c1F
inactive: [1] 11.2% | [2] -8.2% | [3] 15.9% | [4] -41.4% | [5] 19.2%

O=C(O)c1ccc(NC(NC(=O)C(C(F)(F)F)C(F)(F)F)(C(F)(F)F)C(F)(F)F)cc1
inactive: [1] 20.2% | [2] 14.4% | [3] 8.9% | [4] 11.2% | [5] 14.4%

COc1ccc(Cl)cc1[N+](=O)[O-]
inactive: [1] 27.6% | [2] 3.15% | [3] -3.85% | [4] 13.6% | [5] 18.2%

C/C(N=NC(=S)N1CCCC1)=C1\C=CC=CN1O
inactive: [1] 5.45% | [2] -8.35% | [3] 15.4% | [4] 7.95% | [5] 22.9%

N#Cc1c(-c2ccco2)c2c(n(C3OC(CO)C(O)C(O)C3O)c1=S)CCCC2 (stereo not given)
inactive: [1] -12.3% | [2] 6.9% | [3] 15.7% | [4] 5% | [5] 14.8%

CC(=O)C(/C=N\N=C(/C)c1cn[nH]c1C)=C(/C)O
inactive: [1] -54.8% | [2] -21.6% | [3] -18.7% | [4] 8.6% | [5] -18.6%

O=S1(=O)C=CC(N/N=C\c2ccc3ccccc3n2)=C1
inactive: [1] 4.8% | [2] -11.1% | [3] -4.45% | [4] 9.7% | [5] -7.25%

O=C1C2ON3c4ccccc4C(=O)C3(c3ccccc3)C2C(=O)N1c1ccccc1 (stereo not given)
inactive: [1] -40.9% | [2] -31.3% | [3] -63% | [4] -37% | [5] -49%

O=C(O)c1ccc(Nc2nc3ccccc3nc2C(=O)O)cc1
inactive: [1] -19.2% | [2] -26.8% | [3] -33.2% | [4] -13.2% | [5] -0.9%

CN(C)c1ccc(-c2nc(N)nc3c2CCCC3)cc1
inactive: [1] -12.7% | [2] -12.2% | [3] -13.3% | [4] -6% | [5] -34.2%
